Each structure is given as a SMILES string. Inconclusive results are not listed. Activity calls are given as the source filed them. Unless noted, calls follow the shape of the full dose curve.

These results are taken from PubChem BioAssay (Tox21).
% is scaled to controls: 0 for no effect and ±100 for the full control effect.
Also: nearly all actives have a fitted effect of over 15% in size.

One assay in a line: qHTS assay for small molecule agonists of the p53 signaling pathway (AID 651631). As to conditions: HCT-116 p53RE-bla reporter, beta-lactamase FRET ratio, 16 h; series mostly up to 73.3 µM; activation: at the top concentration. A digest of the protocol: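 HCT-116 p53RE-bla reporter line, 16 h compound treatment at 37 °C, then fluorescence after 2 h with B/G FRET substrate.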
On the technique in general: Quantitative high-throughput screening tests each substance at several concentrations.
Turning to `CC1(C)[C@@H]2CC[C@@]1(C)[C@H](O)C2`, the “activation” value is 1.35% (inactive). Same read-out and setting: the same measure for `CC(C)C1CCC(O)CC1` (stereo not drawn): 0.787% (inactive); for `CC(C)NNC(=O)c1ccncc1`: 1.54% (inactive); for `CC(=O)c1cnccn1`: 4.34% [at 95.1 µM] (inactive). On the same count and under the same terms, the value for `NC(=O)Cc1cccc2ccccc12` was -2.86% (inactive). For the compound `C=CN1CCCCCC1=O`, the “activation” value is 2.1% (inactive). As for `O=C1NC(=O)C2CC=CCC12` (stereo not drawn), the “activation” value was -2.83% (inactive). On to `c1coc(CNc2ncnc3nc[nH]c23)c1`, for which the “activation” value was -1.35% (inactive). Same read-out and setting: the value for `CC(C)[C@H]1CC[C@@H](C)CC1=O` was 3.1% (inactive); that for `CC(=O)N1C[C@H](O)C[C@H]1C(=O)O` was 3.27% (inactive); that for `CCCCCCCCN1CCCC1=O` was -0.537% (inactive). Still for that read-out and setting: the same measure for `CC1=NN(c2cc(S(=O)(=O)O)ccc2Cl)C(=O)C1N=Nc1ccccc1` (stereo not drawn): -1.48% (inactive). Turning to `CCCCCCCCCCCCCCC(=O)O`, the “activation” value was 3.55% (inactive). As to `COC(=O)Nc1ccc(Cl)c(Cl)c1`, the “activation” value is 6.32% (inactive).

Turning to `Nc1ccccn1`, the “activation” value was -4.87% (inactive). On to `CCCCS(=O)(=O)N[C@@H](Cc1ccc(OCCCCC2CCNCC2)cc1)C(=O)O`, for which the “activation” value was -2.47% (inactive).

Take `CC(C)CCCO`: the “activation” value is -1.6% (inactive). As to `CC(C)C[C@@H](N)C(=O)O`, the “activation” value is 6.54% (inactive). Take `Clc1cc(Cl)c(Cl)nc1Cl`: the “activation” value was 2.27% (inactive).

Turning to `CC(=O)c1ccc2ccccc2c1`, the “activation” value was 2.8% (inactive).

In the case of `CCCCCC(C)N` (stereo not drawn), the “activation” value is 2.99% (inactive). For the compound `CCOC(=O)COc1cc(-n2ncc(C(F)(F)F)c(C)c2=O)c(F)cc1Cl`, the “activation” value was -2.44% (inactive). As to `C=C(C)C(=O)OCC1CCCO1` (stereo not drawn), the “activation” value is -1.69% (inactive).

For `C[N+]1(C)[C@@H]2CC(OC(=O)[C@H](CO)c3ccccc3)C[C@H]1[C@@H]1O[C@@H]12` (stereo partly drawn), the “activation” value was -2.35% (inactive). Take `CN1CCN(c2cc3c(nn2)Oc2ccccc2N3C)CC1`: the “activation” value was 2.37% (inactive). For the compound `Cc1cccc(C)c1NC(=O)CC12CCCN1CCC2`, the “activation” value was -1.42% (inactive). On the same count and under the same terms, the value for `O=C(O)CCSCCC(=O)O` was -0.51% (inactive); that for `CCOC(=O)CCC(=O)OCC` was -2.49% (inactive); that for `CCN(CC#N)c1cccc(C)c1` was -0.282% (inactive). Take `O=C(O)CNC(=O)c1ccc(CO)o1`: the “activation” value was -1.37% (inactive). On to `CC(=O)Oc1cccc(C)c1`, for which the “activation” value was -4.69% (inactive). For the compound `NO`, the “activation” value is -5.17% [at 95.1 µM] (inactive).

Turning to `c1ccc(CCc2ccccc2)cc1`, the “activation” value is 0.328% (inactive).

Another assay in a line: qHTS assay for small molecules that induce genotoxicity in human embryonic kidney cells expressing luciferase-tagged ATAD5 (AID 651632; active = well fitted activation curve with a large enough effect in the repeat runs). As to conditions: HEK293T ATAD5-luciferase induction, 16 h; series mostly up to 83.3 µM; activation: at the top concentration. The method in brief: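 A rise in luciferase signal from ATAD5-tagged HEK293T cells marks genetic stress. Cells were exposed to compounds for 16 hr at 37C, 5% CO2, then luciferase was quantified after a 30 min room-temperature incubation with Amplite.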
Take `CC1(C)[C@@H]2CC[C@@]1(C)[C@H](O)C2`: the “activation” value was -1.17% (inactive). `CC(C)C1CCC(O)CC1` (stereo not drawn): the “activation” value was -0.66% (inactive). In the case of `CC(C)NNC(=O)c1ccncc1`, the “activation” value is -2.67% (inactive). Regarding `CC(=O)c1cnccn1`, the “activation” value is 2.72% [at 95.3 µM] (inactive). Turning to `C=CN1CCCCCC1=O`, the “activation” value was 0.357% (inactive). For the compound `c1coc(CNc2ncnc3nc[nH]c23)c1`, the “activation” value is 4.2% (inactive). For the compound `CC(=O)N1C[C@H](O)C[C@H]1C(=O)O`, the “activation” value was 1.84% (inactive). `CCCCCCCCN1CCCC1=O`: the “activation” value is 2.39% (inactive). As for `CC1=NN(c2cc(S(=O)(=O)O)ccc2Cl)C(=O)C1N=Nc1ccccc1` (stereo not drawn), the “activation” value is 0.911% (inactive). Still for that read-out and setting: the same measure for `CCCCCCCCCCCCCCC(=O)O`: 8.01% (inactive); for `COC(=O)Nc1ccc(Cl)c(Cl)c1`: -1.07% (inactive); for `CCCCS(=O)(=O)N[C@@H](Cc1ccc(OCCCCC2CCNCC2)cc1)C(=O)O`: 1.86% (inactive).

For `CC(C)CCCO`, the “activation” value is -0.343% (inactive).

Take `CC(C)C[C@@H](N)C(=O)O`: the “activation” value is -6.26% (inactive). Regarding `Clc1cc(Cl)c(Cl)nc1Cl`, the “activation” value is -1.61% (inactive). For `CC(=O)c1ccc2ccccc2c1`, the “activation” value is -1.65% (inactive). As for `CCCCCC(C)N` (stereo not drawn), the “activation” value is -1.51% (inactive). The same measure, in the same setting: the value for `CCOC(=O)COc1cc(-n2ncc(C(F)(F)F)c(C)c2=O)c(F)cc1Cl` was 2.13% (inactive); that for `O=C(O)Cc1csc(-c2ccc(Cl)cc2)n1` was 1.11% (inactive).

For the compound `C=C(C)C(=O)OCC1CCCO1` (stereo not drawn), the “activation” value was -0.65% (inactive). Consider `Nc1c2c(nc3c1CCC3)CCCC2`, for which the “activation” value is -3.62% (inactive). For `C[N+]1(C)[C@@H]2CC(OC(=O)[C@H](CO)c3ccccc3)C[C@H]1[C@@H]1O[C@@H]12` (stereo partly drawn), the “activation” value is -0.75% (inactive). For `Cc1cccc(C)c1NC(=O)CC12CCCN1CCC2`, the “activation” value was 3.02% (inactive). For the compound `O=C(O)CCSCCC(=O)O`, the “activation” value was 5.17% (inactive). Consider `CCOC(=O)CCC(=O)OCC`, for which the “activation” value was 0.508% (inactive). With `CCN(CC#N)c1cccc(C)c1`, the “activation” value was -0.556% (inactive).

Take `O=C(O)CNC(=O)c1ccc(CO)o1`: the “activation” value was 1.16% (inactive). Still for that read-out and setting: the same measure for `CC(=O)Oc1cccc(C)c1`: 1.26% (inactive); for `O=CN(CCO)CCO`: 2.55% (inactive); for `c1ccc(CCc2ccccc2)cc1`: 1.42% (inactive).
